Results reported in PubChem BioAssay (NCATS).
Results filed as inconclusive are left out. Where a call stands in place of a potency, no number is given. Calls of active or inactive are those of the source. The call rests on the fitted dose curve; in most records, active means well fitted inhibition curve with a large enough effect; inconclusive means small, poorly fitted or top-dose-only effect; inactive means no such curve, though single readings can be large or run the other way.

Experiments:
[1] = system: Zika virus NS2B-NS3 protease (unlinked complex); assay: Primary screen GU Rhodamine qHTS for Zika virus inhibitors: Unlinked NS2B-NS3 protease assay (AID 1347159); further: nearly all actives have a fitted effect of over 60% in size
Outline: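 In dose–response format, inhibition of unlinked protease (25 nM) was measured with 1.5 microM bis-peptide Rhodamine110 substrate. Aprotinin served as the intraplate control.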

[2] = system: Zika virus NS2B-NS3 protease (linked construct); assay: Primary screen NINDS Rhodamine qHTS for Zika virus inhibitors (AID 1347160); further: nearly all actives have a fitted effect of over 55% in size
Outline: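 Each compound, titrated, sat 15 min with 25 nM linked protease before 1.5 microM Rhodamine110 substrate went in. Fluorescence gain over the next 15 min, in pH 8.0 Tris with Tween 20, gave Hill-fitted curves.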
Potency means the concentration at half of the fitted maximal effect.

| Compound | Potency [1] | Potency [2] |
| --- | --- | --- |
| COCC(=O)NC/C=C/c1ccc2ncnc(Nc3ccc(Oc4ccc(C)nc4)c(C)c3)c2c1 | inactive | inactive |
| CNCc1cc(-c2ccccc2F)n(S(=O)(=O)c2cccnc2)c1 | inactive | inactive |
| COc1cc2c(Nc3cc(F)c(Cl)c(Cl)c3)ncnc2cc1OCC1CCCN(C)CCC1 | inactive | inactive |
| CC(C)CC(=O)c1c(O)cc2c(c1O)C(CC(C)C)C1=C(O2)C(C)(C)C(=O)C(C)(C)C1=O (centres undefined) | 8.91 µM (active) | 7.82 µM (active) |
| OC1C=C2C3CN(Cc4cc5c(cc43)OCO5)C2CC1O (centres undefined) | inactive | inactive |
| CO[C@@H]1[C@H](O)CCC2(CO2)[C@H]1[C@@]1(C)O[C@@H]1CC=C(C)C (some centres undefined) | inactive | inactive |
| CN(C)C(=O)Nc1cc(-c2ccccc2)ccc1N(C)C | inactive | inactive |
